# Over roughly 33,000 sequences, “E-score (-0.5 to 0.5)” has its median near -0.016; the highest 2% begin near 0.3. The sample holds the highest values, similar sequences and a random draw of the others, so the mix is not that of the screen.
# Target: T1, Yer184c (UniProt P39961)
# T1 sequence: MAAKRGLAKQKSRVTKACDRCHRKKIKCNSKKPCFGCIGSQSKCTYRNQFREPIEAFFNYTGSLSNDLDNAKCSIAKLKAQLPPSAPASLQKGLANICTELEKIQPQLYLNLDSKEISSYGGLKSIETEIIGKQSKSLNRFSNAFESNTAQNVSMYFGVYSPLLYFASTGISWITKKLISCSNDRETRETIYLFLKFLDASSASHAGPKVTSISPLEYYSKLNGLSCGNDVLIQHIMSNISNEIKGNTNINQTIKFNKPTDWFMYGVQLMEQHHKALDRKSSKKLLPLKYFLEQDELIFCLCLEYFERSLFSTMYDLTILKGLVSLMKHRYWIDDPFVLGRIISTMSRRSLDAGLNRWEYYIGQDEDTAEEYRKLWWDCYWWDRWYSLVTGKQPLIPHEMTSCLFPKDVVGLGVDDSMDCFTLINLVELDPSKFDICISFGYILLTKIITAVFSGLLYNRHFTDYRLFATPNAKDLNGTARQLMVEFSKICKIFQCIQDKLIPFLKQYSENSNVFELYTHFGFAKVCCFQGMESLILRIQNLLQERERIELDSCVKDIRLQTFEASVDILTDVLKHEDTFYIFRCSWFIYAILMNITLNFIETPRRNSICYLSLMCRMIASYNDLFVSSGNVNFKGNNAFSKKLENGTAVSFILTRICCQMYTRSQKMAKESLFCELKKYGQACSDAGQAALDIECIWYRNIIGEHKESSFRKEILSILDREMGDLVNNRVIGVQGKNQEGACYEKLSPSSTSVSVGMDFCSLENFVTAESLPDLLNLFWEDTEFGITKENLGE
# Assay: PBM E-score (8-mer binding enrichment) (E-score (-0.5 to 0.5)); higher = stronger / more preferred TF binding
# Settings: protein concentration: 100 nM; construct: GST-full length
# Outline: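 Universal all-10-mer Agilent arrays, double-stranded by primer extension on fresh or once-stripped slides, were probed with about 100-200 nM GST-tagged yeast transcription factors made by PURExpress. Fluorescent anti-GST detected bound protein, and masliner normalised the scans. E-scores from the Universal PBM Analysis Suite were given to each ungapped eight-base word pooled with its reverse complement.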
row,Sequence,PBM E-score
1,ATAATATG,0.132
2,GATTGGCC,-0.0975
3,CAACCGAC,0.238
4,CACAAGCC,-0.0115
5,AAGCCGGT,0.258
6,GCTATCCC,-0.16
7,GTCTCGCA,-0.0807
8,GGCTATCA,0.131
9,CCCACCTA,-0.241
10,AAGAGGAA,0.23
11,AACTGGGA,-0.151
12,CGGAACTC,0.202
13,GCAAGAAA,0.161
14,GACACTCA,-0.0521
15,TAATATTA,0.381
16,TGGGATAA,-0.0513
17,ATCTTTTC,0.0824
18,ATCCTATG,-0.0991
19,CTTGACAA,0.152
20,CATGAGGG,-0.212
21,CTAGAAAG,-0.0631
22,AATTTTCG,0.092
23,CGGCCGTA,0.311
24,ACACTCGC,0.0547
25,AAGCAGAC,-0.195

row,Sequence,PBM E-score
1,GAAGCAAA,-0.0663
2,CACGGCAG,0.0946
3,GCTTTCGA,-0.0696
4,GTTTCGTA,0.274
5,AAGAGGAG,-0.115
6,AGGCTTCA,-0.108
7,TAACCATA,-0.0927
8,ACTCGGAA,0.341
9,TCCGTTAA,0.305
10,GTAAGCGA,0.00236
11,ACTCCGGG,0.265
12,GGCCGATA,0.264
13,CCGGGCCC,0.262
14,TCGGCTAA,0.313
15,ACCGTTGG,-0.244
16,AAACCGGT,0.216
17,ATCCCGGG,0.36
18,CAGGTCGG,-0.119
19,AGGCCTTC,-0.0978
20,CCCGCTCA,-0.141
21,AGCCGCGC,0.103
22,ACGGATTA,0.183
23,AGGATAGA,0.0167
24,ATTTTCCA,0.178
25,CGGATGAG,0.171

row,Sequence,PBM E-score
1,GCGAGCGC,0.0998
2,CTATCGGA,0.319
3,GAAGGGAA,-0.203
4,ACCCTAAC,-0.0425
5,CGTTCGGA,0.342
6,CGCTTAAG,-0.133
7,ACTCTGTC,-0.139
8,CTTCGGGC,-0.0555
9,GTTTTAAA,0.131
10,AGCCGGAC,0.339
11,AAATCCGG,0.394
12,TACGCCGA,0.237
13,AAGTAGCC,-0.0314
14,CCGAGCAG,0.17
15,CAGCCTTA,-0.0157
16,TTAATAAA,0.328
17,GGTCCGGA,0.376
18,ATCCGATG,0.327
19,ACCGGACC,0.29
20,ATGTTCAA,0.134
21,TGCGGCAA,0.0333
22,AGCCCGGA,0.314
23,CCAGCTTC,-0.0253
24,ATGTCCGA,0.231
25,GTCGCGAA,0.00034

row,Sequence,PBM E-score
1,ATGCTCTC,-0.0198
2,TAACCGGA,0.279
3,AAATTTGT,0.213
4,TCAACGGA,0.315
5,TACGAAGA,0.05
6,GTCCTGCA,-0.122
7,ACCTAGTC,-0.244
8,GAATCCCA,-0.0522
9,CTCGGCGC,0.357
10,ACGGTAGA,-0.0773
11,AGCCGGAG,0.402
12,ACGCTTTA,-0.0723
13,CAGTAGAA,-0.069
14,AACCGGAC,0.212
15,CGGTACCC,-0.0697
16,AGTCGCAA,-0.0383
17,ATTTAGTA,0.328
18,AAACTGTC,-0.133
19,TCCGAAAA,0.264
20,ATTTCCGA,0.359
21,AGTATAAC,-0.0238
22,CTCGGCAG,0.31
23,ATCGGAAA,0.344
24,GCATCGGA,0.307
25,CTTCGGAC,0.325

row,Sequence,PBM E-score
1,CCCGGGAA,0.272
2,ACTCCGAG,0.233
3,AGCAGTGC,-0.185
4,GTCGGCGA,0.134
5,GGACCGAA,0.353
6,ATCCGGAT,0.442
7,CCCGAATA,0.196
8,CAAACAAG,0.0388
9,CCCGGAAC,0.298
10,AAACGGAA,0.403
11,CCGTGCGA,0.166
12,GTGCACAA,-0.028
13,CGCCATTC,0.0678
14,ACGTCAAG,-0.124
15,AGCCGACT,-0.00308
16,GGAGGTAA,-0.0289
17,GGGCCTTA,-0.209
18,CAGGGAAA,0.0066
19,ATCCGCGA,0.105
20,CCTACCAA,0.0704
21,GCCGAAGA,0.315
22,CCGAGCCA,0.219
23,ACCGGAGG,0.144
24,CTAGAACC,-0.00303
25,AATATCAT,0.142

row,Sequence,PBM E-score
1,AATTCGGT,0.301
2,AGCCGGCT,0.36
3,ACCGAAAC,0.264
4,GCGGCTTA,0.025
5,GTTTGCTA,0.0684
6,CTGGGTTA,-0.115
7,ATAAAAAA,0.289
8,CCTCGGCG,0.355
9,ATTCCGGC,0.393
10,GGAACCGA,0.248
11,AACATTCG,0.00818
12,CCCGGCAA,0.335
13,ATTCCGGA,0.436
14,ACCCAGTG,-0.306
15,ACCTTTTC,-0.076
16,ATTAACCA,-0.114
17,TTCAAGAA,0.312
18,CTACATAG,0.0225
19,ACCATTGC,-0.0741
20,GAATGCTC,-0.157
21,AAAACTGT,0.0544
22,GCCGAACA,0.329
23,CGCCGACA,0.18
24,CCGGCTGC,0.331
25,AACTCCGA,0.325

row,Sequence,PBM E-score
1,ATTTATCG,0.103
2,CTCGGATA,0.305
3,GTTTCCGA,0.286
4,AAACTCCT,-0.18
5,ATTTGCCA,-0.0738
6,AGGCCGAC,0.0134
7,AATACTGT,0.188
8,ACTGCCGA,0.262
9,GAGCCCCA,-0.266
10,ATACTCCC,0.059
11,ATCCGTAA,0.149
12,CCACAGTC,-0.3
13,AGGGGCAT,-0.358
14,ATCGGAAT,0.379
15,TACAATAA,0.14
16,ATTGTCCC,-0.0916
17,ATGGTTTC,0.0728
18,CGATACCG,-0.0503
19,GCGCCGCA,0.166
20,CTCCGGTC,0.248
21,GGGCATGA,-0.275
22,AATATCCC,-0.0444

# From the supplement of paper PMC3334620
